Results on 55 molecules are retold here after PubChem BioAssay AID652126 (The Scripps Research Institute Molecular Screening Center, 2013).

About 3,700 (1%) of roughly 370,000 compounds were called active.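 The calls were made as follows: active = activation above the mean over all tested compounds plus 3 SD (cut at about 0.9% in these data); inactive = the rest.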 The list comes from a sample in which actives are over-represented; it also holds similar structures and randomly drawn compounds.

The subject of the test is Nuclear hormone receptor DAF-12 (Strongyloides stercoralis). The experiment in a line: S. stercoralis DAF-12 nuclear receptor activators, primary screen, cell-based, luminescence, HEK293, GRIP1 co-expression, lit1-tk-luc (AID 652126).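 Also: 0% = DMSO-only wells and 100% = 3 µM delta7-dafachronic acid wells.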 Conditions: HEK293 ssDAF-12/GRIP1 lit1-tk-luc reporter, at 6.8 µM, active compounds read high, % of 3 µM dafachronic acid response.
With `CCOc1ccc(NC(=O)c2ccc(NC(=O)CN3C(=O)C(=O)N(CC(C)C)C3=O)cc2)cc1`, the activation is -0.14% (inactive).

In the case of `O=C1CC[C@@H](COc2ccc3[nH]cc(-c4ccccc4)c3c2-c2ccccc2)N1`, the activation was -0.33% (inactive).

On to `COC(=O)c1cc(S(=O)(=O)N2CCN(C(=O)C3CCCO3)CC2)cn1C` (stereo not given), for which the activation is -1.3% (inactive).

Turning to `O=C(CNC1CCCCC1)NCC1(c2ccccc2)CCCC1`, the activation was -1.46% (inactive).

For the molecule `Cc1sc2nc(SCC(=O)c3ccc(O)c(O)c3)n(Cc3ccco3)c(=O)c2c1C`, the activation was -1.42% (inactive).

With `O=S1(=O)c2ccc(N3CCN(Cc4ccccc4F)CC3)cc2Oc2ccccc2CN1Cc1cn(Cc2ccc(Cl)cc2)nn1`, the activation is -1.5% (inactive).

Turning to `C=CCOC/C=C/C#CCN(CC=C)Cc1ccc(OC)cc1OC`, the activation is -0.87% (inactive).

Consider `Cc1cc(S(=O)(=O)NCc2ccccn2)c(Cl)cc1Cl`, for which the activation is -1.84% (inactive).

Regarding `Cc1ccc(/C=C/C(=O)O)cc1S(=O)(=O)N1CCC(Cc2ccccc2)CC1`, the activation was -1.4% (inactive).

With `O=C(CN(C(=O)CCC(=O)Nc1nccs1)c1ccc(F)cc1)NCc1ccc2c(c1)OCO2`, the activation is -0.97% (inactive).

For the molecule `O=C1Nc2ccccc2OC1CC(=O)N1CCCCCCC1` (stereo not given), the activation was -0.55% (inactive).

`Oc1ccc(/C=C/c2c(F)cccc2F)c2cccnc12`: the activation was -1.91% (inactive).

`COc1ccc(S(=O)(=O)/N=C2\C=C(NS(=O)(=O)c3ccccc3)C(=O)c3ccccc32)cc1`: the activation is 1.6% (active).

Consider `C[C@H]1CCC/C=C/C(=O)c2c(O)cc(O)cc2CC(=O)O1`, for which the activation was -1.77% (inactive).

For the molecule `CCCC1CCC2(CCCN2CCOC(=O)NCc2ccccc2)CC1` (stereo not given), the activation is -2.14% (inactive).

As for `C[C@H]1[C@H](NC(=O)c2cccc(N(C)C)c2)CC[C@@]23CCCN2C(=O)CCC[C@@H]13`, the activation is -1.05% (inactive).

Turning to `NNc1nc2c(Cl)cccc2s1`, the activation was -0.81% (inactive).

Turning to `CCC(C)C(=O)Nc1cc([N+](=O)[O-])ccc1Cl` (stereo not given), the activation was -1.16% (inactive).

As for `CC(=O)Nc1ccc(OC[C@@H](O)CN2CCC(C(O)(c3ccccc3)c3ccccc3)CC2)cc1`, the activation was -0.46% (inactive).

As for `CN(C(N)=NC(=O)/C=C/c1ccccc1)C(C#Cc1ccccc1)Cc1ccccc1` (stereo not given), the activation is -1.31% (inactive).

Turning to `CCC(=O)/C(=C(/O)c1ccccc1)c1nc2ccccc2[nH]1`, the activation is 0.91% (active).

With `NC(c1csc(NC(=O)Nc2cccc(C(F)(F)F)c2)n1)C1CCCCC1` (stereo not given), the activation is -0.46% (inactive).

As for `CCOC(=O)c1c(N)sc2c1CCCC2=O`, the activation was 1.3% (active).

Consider `CCn1c2ccccc2c2cc(NC(=O)CSc3nnc(-c4ccccc4)n3-c3ccc(C)cc3)ccc21`, for which the activation was -1.2% (inactive).

On to `CCN(CC)S(=O)(=O)c1ccc(NC(=O)c2cccnc2Cl)c(NC(=O)c2cccnc2Cl)c1`, for which the activation is -0.9% (inactive).

As to `COc1ccc(C(CNC(=O)c2cc3c(s2)CCCC3)N2CCOCC2)cc1` (stereo not given), the activation was -1.09% (inactive).

On to `COc1cccc(/C=C/C(=O)Nc2ccc3c(c2)OCCO3)c1`, for which the activation is -0.84% (inactive).

Consider `Cn1c(NC(=O)c2ccccc2)nc2ccccc21`, for which the activation is 1.7% (active).

For `N#Cc1ccccc1OC[C@@H](O)CN1CCC(C(O)(c2ccccc2)c2ccccc2)CC1`, the activation is -0.74% (inactive).

In the case of `COC(=O)[C@]12C[C@H](CC(=O)NCCCN3CCCC3=O)C(=O)N(CCc3ccc(OC)c(OC)c3)C1=C[C@H](COCc1ccccc1)O[C@@H]2C`, the activation is -0.18% (inactive).

`Cc1cc(OCc2cc(C(=O)NCc3cc(C(C)C)no3)no2)cc(C)c1Cl`: the activation was 1.55% (active).

For `O=C(Cn1cnc([N+](=O)[O-])n1)NCCc1ccccc1`, the activation was -1.02% (inactive).

For `O=C(Nc1ccc2ccccc2c1)Nc1ccc2snnc2c1`, the activation is -0.89% (inactive).

With `CC(C)C(=O)Nc1ccc2c(c1)oc1ccccc12`, the activation is 1.28% (active).

`Brc1ccc2nc(-c3ccccc3)c(Cc3ccccc3)n2c1`: the activation was -0.45% (inactive).

Take `CCOC(=O)c1ccccc1NC(=O)c1c(N)n(C)c(=O)[nH]c1=O`: the activation is -0.82% (inactive).

As to `CCC(=O)c1c(CC)c2n3c1=CC[C@H]3CC(Br)C=2` (stereo not given in full), the activation was -1.9% (inactive).

With `CCc1ccc(-c2nnn(Cc3nc4ccccc4s3)n2)cc1`, the activation is -0.71% (inactive).

For the molecule `CCC(C)(C)NC(=O)CN(C(=O)CCC(=O)Nc1nccs1)c1ccc2c(c1)OCO2`, the activation is 1.27% (active).

Consider `COc1cccc(CNC(=O)CNS(=O)(=O)c2ccc3nc(C)sc3c2)c1OC`, for which the activation is -1.81% (inactive).

As for `CC(C)(C)OC(=O)NCCc1ccccc1/C=C/S(=O)(=O)NCc1ccc(F)cc1`, the activation was -0.76% (inactive).

For `Cc1ccc(Cn2cc(CN3[C@@H](C)COc4cc(Br)ccc4S3(=O)=O)nn2)cc1`, the activation is -1.02% (inactive).

Take `O=C(Nc1cc(F)cc(F)c1)OC1CCC12CCC(c1ccccc1)CC2` (stereo not given): the activation was -1.11% (inactive).

Turning to `COc1ccnc(Oc2ccccc2)n1`, the activation was -0.92% (inactive).

In the case of `CCOc1ccc2c(c1)C(c1ccc(C)cc1)=NNC(c1ccc(C)cc1)=N2`, the activation is -0.66% (inactive).

Take `CC1CCN(C(=O)COC(=O)c2cc(=O)[nH]c3ccccc23)CC1`: the activation is -0.23% (inactive).

Turning to `O=C(C1CCN(S(=O)(=O)c2cnc[nH]2)CC1)N1CCN(Cc2ccc3c(c2)OCO3)CC1`, the activation is 1.02% (active).

For `C#CCNC(=O)C[C@H]1C[C@@]2(C(=O)OC)C(=C[C@H](C(C)C)O[C@@H]2C2CC2)N(Cc2ccco2)C1=O`, the activation is -1.02% (inactive).

As for `CCOc1cc(C)c(S(=O)(=O)NCc2ccccn2)cc1C`, the activation was 0.98% (active).

With `CCOC(=O)C1CCN(C(=O)C(C)(C)NC(=O)Nc2ccc(F)c(F)c2)CC1`, the activation was -1.1% (inactive).

For `O=C(CNC(=O)c1ccccc1)OC(C(=O)Nc1cc([N+](=O)[O-])ccc1F)c1ccccc1` (stereo not given), the activation is -2.1% (inactive).

Take `CCOC(=O)[C@]12CCCC3=C1N(CCC3)C(=O)[C@@H](CC(=O)NCc1cccs1)C2`: the activation was -1.02% (inactive).

As to `Cc1nc2ccc(C(=O)N3CCN(C(=O)C(C)(C)C)CC3)cc2n1C1CCCC1`, the activation is -1.22% (inactive).

`Cn1c(=NC(=O)c2ccco2)sc2cccc(F)c21`: the activation is 2.16% (active).

For `Fc1ccccc1-c1cc2cc3c(cc2cn1)OCO3`, the activation was 0.96% (active).
